Bioassay records deposited in PubChem by several laboratories.
Only some compounds are listed: those with a hit (about 5.4% of all), similar ones and a draw of the others.
SMARCA2 activ: increases SMARCA2 function in MMTV reporter cells | MG213 cells, MMTV-luciferase reporter, dexamethasone, overnight | activation, % at 9.1 µM | 370,000 compounds, 1% hits | AID 652017; in the data active means activation above about 7.8%;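 further: 0% = vehicle wells and 100% = reference activator wells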
Exocytosis inh: lytic granule exocytosis inhibition. inhibition, % at 10 µM. AID 651702. 360,000 compounds, 0.66% hits. TALL-104 LAMP-1 surface exposure, flow cytometry; cells stimulated with thapsigargin and PMA;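 active means inhibition above about 55%, limit read from the data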
JMJD2C inh: blocks human GASC-1 demethylase activity. Q9H3R0. GST-JMJD2C(1-420) H3K9me3 demethylation, DELFIA europium. AID 2099. 330,000 compounds, 0.069% hits. inhibition, % at 2.35 µM;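 active means more than half of a compound's replicate wells show inhibition beyond 50%, single wells judged on their own value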;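 further: signal counts dimethyl H3K9 product captured on neutravidin plate; 0% = median of DMSO wells and 100% = 0.3 times that DMSO median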
Target sequence (Q9H3R0 1-420 limits assumed): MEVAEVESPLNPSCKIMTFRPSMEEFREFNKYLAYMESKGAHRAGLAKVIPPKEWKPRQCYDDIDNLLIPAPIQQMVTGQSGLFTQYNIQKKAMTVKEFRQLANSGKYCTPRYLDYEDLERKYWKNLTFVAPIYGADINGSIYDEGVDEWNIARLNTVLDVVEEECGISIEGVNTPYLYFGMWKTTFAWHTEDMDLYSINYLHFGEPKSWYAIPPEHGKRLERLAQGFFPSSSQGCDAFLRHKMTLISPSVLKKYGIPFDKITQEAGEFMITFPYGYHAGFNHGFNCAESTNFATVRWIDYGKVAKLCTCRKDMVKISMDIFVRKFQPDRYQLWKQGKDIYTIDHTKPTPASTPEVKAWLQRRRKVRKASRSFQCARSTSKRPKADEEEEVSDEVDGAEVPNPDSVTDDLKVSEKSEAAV
PfM18AAP inh: PfM18AAP enzyme inhibition; recombinant PfM18AAP, H-Glu-NHMec fluorogenic cleavage; inhibition, % at 7.35 µM; 290,000 compounds, 1.2% hits;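 active means inhibition above the campaign mean inhibition over all tested compounds plus 3 SD, cut at about 28% in these data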;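 further: 0% = plate median of test compound wells and 100% = 2 mM ZnCl2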
MIN6 prolif: induces beta-cell replication in MIN6 cells | MIN6 cells proliferation, ATPlite luminescence, 48 h; cells starved in 0.2% serum; 100% = growth in 10% serum | proliferation, % at 10 µM | 330,000 compounds, 0.29% hits;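 active means compounds whose signal lies at least 3.5 SD above the mean of all wells on their plate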;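 further: 0% = DMSO-treated cells in low-serum medium and 100% = 10% serum control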
ALR inh: blocks human ALR sulfhydryl oxidase activity | inhibition, % (test concentration not listed) | purified ALR, DTT oxidation, H2O2 HRP-luminol luminescence | 290,000 compounds, 3.8% hits;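 active means mean replicate inhibition above about 79%, with every replicate also reaching it, limit read from the data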
Target sequence (P55789 whole entry, looked up): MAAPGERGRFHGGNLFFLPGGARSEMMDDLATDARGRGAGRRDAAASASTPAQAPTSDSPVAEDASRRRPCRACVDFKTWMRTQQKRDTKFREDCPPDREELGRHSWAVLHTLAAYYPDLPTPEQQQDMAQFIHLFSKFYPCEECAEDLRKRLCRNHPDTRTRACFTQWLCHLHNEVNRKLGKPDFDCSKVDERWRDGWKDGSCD
* marks the source's active call; other numbers are inactive results; ? = inconclusive; . = not tested or not shown.

SMILES | SMARCA2 activ | Exocytosis inh | JMJD2C inh | PfM18AAP inh | MIN6 prolif | ALR inh
Cn1cnc([N+](=O)[O-])c1SCC(O)CN1CCCCC1 (configuration not stated) | 3 | -2 | 5 | -15 | -2 | -2
Fc1ccc(NC(=S)Nc2ccc(Br)cc2)cc1 | -3 | -2 | 14 | -5 | 0 | .
O=C(COc1ccccc1)N/N=C/c1sc(=O)n(Cc2cccc(C(=O)O)c2)c1Cl | 3 | -2 | -2 | -23 | -2 | 96*
O=C(NC(=S)NNC(=O)c1ccco1)c1ccc(Br)cc1 | -1 | -2 | -17 | 0 | -4 | 99*
CCc1noc(C)c1C(=O)Nc1nc2c(C)cc(C)cc2s1 | -2 | 7 | -16 | . | -3 | 0
Cc1cc(N2C(=O)C(O)=C(C(=O)c3cc4ccccc4o3)C2c2ccc([N+](=O)[O-])cc2)no1 (configuration not stated) | -1 | -5 | -1 | 18 | -3 | 98*
CCN1CCN(c2ccc(S(=O)(=O)N3CCCCC3)cc2NC(=O)Cc2ccc(Cl)c(Cl)c2)CC1 | . | 56* | 5 | . | -7 | -13
CCOC(=O)C1=C(C(=O)OCC)C2N(Cc3ccc(C#N)cc3)c3ccccc3[C@@]23C[C@@H](C(=O)OC)N(S(=O)(=O)c2ccc(C)cc2)C3=N1 (some centres not stated) | -7 | . | . | . | . | .
COc1ccc(-c2c(Cc3ccccc3)nc(NC(=O)c3ccccc3)n2Cc2ccccc2)cc1 | -5 | . | . | . | . | .
COc1ccc(NC(=O)c2cccc(N3C(=O)NC4CC3(C)Oc3ccccc34)c2)cc1 (configuration not stated) | -1 | -3 | 10 | 2 | 3 | -7
CCN(CC)c1ccc(-c2nnc(SCC(=O)Nc3ccccc3C#N)n2-c2ccccc2)cc1 | 0 | 88* | 11 | 8 | -3 | 19
Cc1ccsc1/C=N/Nc1nc2ccccc2s1 | 0 | -2 | -387 | 13 | -5 | .
NC(=O)C1CCN(C(=O)N2c3ccccc3Sc3ccccc32)CC1 | -2 | -1 | -17 | 3 | -3 | 80*
Oc1c(Cl)cc(Cl)cc1CNc1ccc(Br)cn1 | 3 | -3 | -2 | 8 | -7 | 93*
O=C(Cc1ccccc1)NNc1c2ccccc2nc2ccccc12 | 2 | 0 | 0 | 4 | 1 | 98*
C#CCOCCOCCOCCNc1nc(N2CCN(C(=O)C([C@@H](C)CC)n3cc(C(N)Cc4ccc(O)cc4)nn3)CC2)nc(N2CCN(C(=O)[C@H](CCC(=O)O)n3cc(C(N)Cc4ccc(O)cc4)nn3)CC2)n1 (some centres not stated) | . | 64* | ? | -2 | -3 | 14
COc1ccc(C(=O)CC(c2ccccc2)C2C(=O)CCCC2=O)cc1 (configuration not stated) | -1 | 1 | -6 | 31* | 1 | -2
O=C(/C=C/c1cccc([N+](=O)[O-])c1)c1ccc2c(c1)OCCO2 | 1 | -1 | 5 | 8 | -7 | 96*
Cc1ccc(C(=O)NC(=S)Nc2ccc3c(c2)OCCO3)c(C)c1 | 2 | 22 | -1 | -12 | -3 | -19
OC[C@@H]1CC[C@@H]2O[C@H](CCc3ccc(-c4ccc(F)cc4)cc3)[C@H](n3cc(C4CC4)nn3)C[C@@H]2O1 | -4 | . | . | . | . | .
CCN(CCNC(=O)c1cccc(N2CCCC2=O)c1)c1ccccc1 | -1 | 6 | 2 | -1 | -2 | 98*
C[C@@H]1CN(S(=O)(=O)C(C)(C)C)[C@@H](CCO)/C1=C\CCO | -6 | . | . | . | . | .
CCn1c(SCC(=O)Nc2nc(C)cs2)nnc1-c1ccncc1 | -2 | 2 | 54* | 1 | 0 | -9
Cc1ccc(C(=O)Nc2cnc3ccccc3c2)cc1 | -6 | 0 | -10 | 8 | -4 | -4
CN1CCN(c2nc(Nc3ccc(F)cc3)nc(Nc3ccc(F)cc3)n2)CC1 | 0 | 48 | -4 | 1 | -5 | 91*
SMILES | SMARCA2 activ | Exocytosis inh | JMJD2C inh | PfM18AAP inh | MIN6 prolif | ALR inh
CC1CCN(C(=O)CSc2nnc(N)s2)CC1 | 2 | -1 | 12 | -2 | -2 | -15
Cc1cc(C)n2nc(C(=O)N/N=C/c3ccc(O)cc3)nc2n1 | 0 | 1 | 1 | 2 | 3 | 99*
ClCc1csc(-c2ccc(Cl)cc2)n1 | 3 | 3 | 0 | 0 | -2 | 98*
CN(C)c1ccc(/C=N\Nc2ccccn2)cc1 | 4 | -4 | 1 | -4 | -2 | ?
Cc1nn(Cc2cccc(C(=O)NN)c2)c(C)c1Cl | -5 | -4 | 7 | 7 | -3 | 97*
CCOC(=O)CSc1nc2sc3c(c2c(=O)n1-c1ccc(C)cc1)CCN(C)C3 | -2 | 17 | -4 | -3 | -3 | 99*
COc1ccc(C=C(C(C)=O)C(C)=O)cc1OC | 4 | 2 | -4 | 9 | -3 | .
COC(=O)C1CN(C2CCCC2)CCS(=O)(=O)N1Cc1ccc(C)cc1 (configuration not stated) | 0 | . | . | . | . | .
O=C(c1cn[nH]c1)c1cc(F)ccc1O | 0 | 0 | 3 | 31* | 1 | -2
Cc1ccc(NC(=O)CSCC(=O)NC2(C)CCS(=O)(=O)C2)cc1 (configuration not stated) | -1 | -1 | -6 | . | 1 | 99*
C/C(=N\NC(=O)COc1ccccc1)c1ccc(O)cc1 | 4 | -1 | 7 | 1 | -3 | 100*
CCN1CCN(C(=O)c2cc3c(-c4ccc(Cl)cc4)nn(C)c3s2)CC1 | -1 | 5 | 7 | 1 | -2 | 98*
C/C(=C/c1c[n+](Cc2ccc3c(c2)OCO3)c(N)[nH]1)Cn1[nH]c(=O)n(-c2ccccc2)c1=O | -3 | . | . | . | . | .
COc1ccc(C(=O)NNC2CC(=O)N(Cc3ccccc3)C2=O)cc1OC (configuration not stated) | 7.9* | 2 | 2 | 3 | 2 | .
O=C(CSc1nc2[nH]ncc2c(=O)[nH]1)Nc1ccc(Cl)c(Cl)c1 | -1 | 2 | -1 | . | 2 | 0
Cc1c(NC(=O)CN2c3ccccc3CC2C)c(=O)n(-c2ccccc2)n1C (configuration not stated) | -3 | -1 | 1 | 3 | -4 | 97*
ClCC1=Nc2cccc3cccc(c23)N1 | . | . | 9 | 15 | -6 | 99*
COc1ccc(NC(=O)c2nc3nc(C)cc(C(F)F)n3n2)cc1OC | -3 | 14 | -1 | 5 | 1 | .
CC(Sc1nnc(-c2cccnc2)n1-c1ccccc1F)C(=O)N1CCCc2ccccc21 (configuration not stated) | 7.9* | . | 3 | 12 | 0 | -8
COC(=O)[C@]12C[C@H](CC(=O)N3CCOCC3)C(=O)N(Cc3ccccc3)C1=C[C@H](C1CCCC1)O[C@@H]2C | -2 | . | . | . | . | .
CCOc1cccc2cc(-c3csc(NC(=O)CCC(=O)NCCCN4CCC(C)CC4)n3)c(=O)oc12 | . | . | -6 | 4 | -7 | 99*
COC1=C[C@H](C(=O)N[C@H]2CCCC[C@@H]2NC(C)=O)[C@H](C)[C@@H](c2ccccc2)CC1=O | -4 | . | . | . | . | .
Cc1cc(Br)cc(C)c1NC(=S)NC(=O)CC(C)C | -4 | 0 | 1 | -4 | -4 | 90*
COC(=O)NCC(c1ccco1)N1CCN(c2ccc(F)cc2)CC1 (configuration not stated) | -1 | -2 | -3 | 13 | 0 | 92*
O=C(CNC(=O)c1ccccc1O)N/N=C/c1cc(Br)ccc1OC(=O)/C=C/c1ccco1 | -2 | . | 54* | 8 | -5 | 1
